Experimental data taken from PubChem BioAssay (NCATS).
Unmarked numbers belong to inactive results. Records with an inconclusive call do not appear. Entries that show only a call come without a potency. Activity calls are given as the source filed them. The call rests on the fitted dose curve; in most records, active means well fitted curve in the direction sought with a large enough effect; inconclusive means small, poorly fitted or top-dose-only effect, or another doubt; inactive means no such curve, though single readings can be large; an effect the other way counts as inactive or inconclusive.

Assays:
[1] = target: Glutathione peroxidase 1 (Homo sapiens) (UniProt P07203); test: Primary qHTS Assay for Inhibitors of Recombinant Selenoprotein Glutathione Peroxidase 1 (GPX1) (AID 1845191); further: nearly all actives have a fitted effect of over 65% in size
Glutathione peroxidase 1 (Homo sapiens), sequence (P07203 whole entry, looked up): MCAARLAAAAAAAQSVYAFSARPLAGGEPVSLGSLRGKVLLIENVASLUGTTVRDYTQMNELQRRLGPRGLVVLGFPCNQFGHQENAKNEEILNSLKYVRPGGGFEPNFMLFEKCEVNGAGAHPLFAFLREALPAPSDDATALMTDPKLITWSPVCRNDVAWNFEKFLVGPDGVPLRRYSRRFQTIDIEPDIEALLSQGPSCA
Summary of the method: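 GPX1 10 nM, GR 100 nM, GSH 1 mM, NADPH 0.5 mM, CHP 0.5 mM (final). 30-min cpd preincubation, RT. Ex340/Em450 read t=0, t=15 min.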

[2] = target: Phospholipid hydroperoxide glutathione peroxidase GPX4 (Homo sapiens) (UniProt P36969); test: Primary qHTS Assay for Inhibitors of Recombinant Selenoprotein Glutathione Peroxidase 4 (GPX4) (AID 1845192); further: nearly all actives have a fitted effect of over 65% in size
Phospholipid hydroperoxide glutathione peroxidase GPX4 (Homo sapiens), sequence (P36969 whole entry, looked up): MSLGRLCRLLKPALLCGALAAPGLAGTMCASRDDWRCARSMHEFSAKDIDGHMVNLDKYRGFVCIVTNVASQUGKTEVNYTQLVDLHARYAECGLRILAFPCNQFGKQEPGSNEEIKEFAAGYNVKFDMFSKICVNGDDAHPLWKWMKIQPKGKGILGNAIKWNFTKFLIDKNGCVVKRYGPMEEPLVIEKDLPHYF
Summary of the method: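 qHTS, GR-coupled: GPX4 200 nM + cpd 30 min RT → GSH 1 mM, NADPH 0.5 mM, GR 100 nM → CHP 0.5 mM start; fluor 340/450 at t0 and t15 min; no-enzyme wells as control.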

[3] = Primary fluorescence-based thiol-reactive (MSTI) qHTS assay for identification of artifact compounds. (AID 1845221); further: nearly all actives have a fitted effect of over 65% in size; further: potency means the concentration at half of the fitted maximal effect
Summary of the method: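 MSTI probe at 4 uM final in 2% DMSO/PBS pH 7.4; compounds, 1 h at room temperature in dark. Fluorescence Ex/Em 525/598 nm, normalised to Acetyl-MSTI and MSTI, fitted to 4-parameter Hill.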

[4] = system: Nanoluciferase (engineered Oplophorus gracilirostris luciferase); test: Primary Nanoluciferase (NLuc) qHTS assay for identification of artifact compounds. (AID 1845222);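 further: NLuc secreted into diluted conditioned medium of S16 cells; series mostly up to about 54 µM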
Summary of the method: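 Using secreted nanoluciferase in S16 culture medium (0.22 um filtered, 1:55 dilution), compounds were preincubated 15 min at RT. Signal was generated with Nano-Glo reagent (1:100) over 5 min.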

[5] = Primary redox qHTS assay for identification of artifact compounds. (AID 1845223)
Summary of the method: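 Redox-cycling detection via DTT (250 uM final) oxidation coupled to Amplex Red (25 uM)/HRP (250 mU/mL) in HBSS. 15 min preincubation plus 30 min after DTT, room temperature. Ex/Em 525/598 nm; 4-parameter Hill fit against DMSO and 10 uM DA3003.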

[6] = target: Luciferin 4-monooxygenase (Photinus pyralis) (UniProt P08659); test: Primary firefly luciferase (FLuc) qHTS assay for identification of artifact compounds. (AID 1845220); further: nearly all actives have a fitted effect of over 60% in size
Summary of the method: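 In this counter-screen for luciferase artifacts, test compounds met substrate (10 uM each luciferin and ATP) before 10 nM enzyme started the reaction. Light output was measured 5 min later.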

SMILES | Potency [1] | Potency [2] | Potency [3] | Potency [4] | Potency [5] | Potency [6]
Oc1ccc2nc(CN3CCC(Cc4ccccc4F)CC3)[nH]c2c1 | inactive | inactive | inactive | inactive | inactive | –
CC(=O)c1ccc(O[C@@H]2O[C@H](CO)[C@@H](O)[C@H](O)[C@H]2O)cc1 | inactive | inactive | inactive | inactive | inactive | –
CN[C@@H]1[C@H](O[C@H]2[C@H](O[C@@H]3[C@@H](O)[C@H](O)[C@@H](N=C(N)N)[C@H](O)[C@H]3N=C(N)N)O[C@@H](C)[C@]2(O)C=O)O[C@@H](CO)[C@H](O)[C@H]1O | inactive | inactive | inactive | inactive | inactive | –
CC(=O)O[C@@H]1[C@@H](OC(=O)/C=C/c2ccccc2)[C@@H](OC(C)=O)[C@H](O[C@H]2[C@@H]3C=CO[C@@H](O[C@@H]4O[C@H](CO)[C@@H](O)[C@H](O)[C@H]4O)[C@@H]3[C@@]3(CO)O[C@@H]23)O[C@H]1C | inactive | inactive | inactive | inactive | inactive | –
CC(C)(O)c1ccc2c(c1)C(O)C[C@H]1[C@](C)(C(=O)O)CCC[C@]21C (stereo not given in full) | inactive | inactive | – | inactive | inactive | –
O=C(O)c1cc2cccc([N+](=O)[O-])c2[nH]1 | inactive | inactive | 21.2 µM (active) | inactive | inactive | –
CC1CC(=O)C2=C(CCC3(O)C(O)c4c(O)cccc4C(=O)C23O)C1 (stereo not given) | inactive | inactive | – | inactive | inactive | –
CC(=O)OC1C(=O)C2(C)C(O)CC3OCC3(OC(C)=O)C2C(OC(=O)c2ccccc2)C2(O)CC(OC(=O)C(O)C(NC(=O)c3ccccc3)c3ccccc3)C(C)=C1C2(C)C (stereo not given) | – | inactive | inactive | inactive | inactive | inactive
CCOC(=O)C(CCc1ccccc1)NC1CSC(c2cccs2)CN(CC(=O)O)C1=O (stereo not given) | – | inactive | inactive | inactive | – | inactive
CC1=C(/C=C/C(C)=C\C=C\C(C)=C/C(=O)O)C(C)(C)CCC1 | – | inactive | inactive | inactive | – | inactive
C[C@@H]1C[C@@H]2O[C@H]2/C=C\C=C\C(=O)Cc2c(Cl)c(O)cc(O)c2C(=O)O1 | – | inactive | inactive | inactive | – | inactive
Cc1cc(N(C)C)ccc1-c1nc2ccc(-c3nc4ccc(N5CCN(C)CC5)cc4[nH]3)cc2[nH]1 | inactive | – | 2.38 µM (active) | inactive | – | –
O=C(NCc1ccccn1)Nc1nnc(-c2ccco2)o1 | inactive | – | inactive | inactive | inactive | inactive
C=C1C[C@]23C[C@H]1CC[C@H]2[C@]1(C)CCC[C@@](C)(C(=O)O)[C@H]1[C@@H]3C(=O)O | – | inactive | inactive | inactive | – | inactive
C=C(C(=O)O)C1CCC2(C)CCC(O)C(=C)C2C1 (stereo not given) | – | inactive | 13.4 µM (active) | inactive | – | inactive
COc1ccc(C(=O)n2c(C)c(Cc3cccc(O[C@@H](C)C(=O)O)c3)c3cc(OC(F)(F)F)ccc32)cc1 | inactive | – | inactive | inactive | inactive | inactive
CC(C)(C)C(=O)CN1C(=O)[C@H](NC(=O)Nc2cccc(C(=O)O)c2)CN(C2CCCCC2)c2ccccc21 | inactive | – | inactive | inactive | inactive | inactive
Nc1ccc(/C=C/C(=O)NCc2cc3cc(-c4ccc(C(=O)N5CCC(F)(F)CC5)cc4)cc(-c4ccc(F)cc4)c3o2)cn1 | inactive | – | – | inactive | inactive | inactive
O=C(c1cc2c(cc1F)OC(c1ccc(F)cc1)(c1ccc(Cl)cc1Cl)O2)N1CCOCC1 (stereo not given) | – | inactive | inactive | inactive | – | inactive
Cc1ccc(NC(=O)c2ccc(CN3CC[C@H](N(C)C)C3)c(C(F)(F)F)c2)cc1Nc1nccc(-c2cncnc2)n1 | – | inactive | inactive | inactive | inactive | inactive
Cn1cncc1C(N)(c1ccc(Cl)cc1)c1ccc2c(c1)c(-c1cccc(Cl)c1)cc(=O)n2C (stereo not given) | inactive | – | – | inactive | inactive | inactive
CC1=C(C(=O)OCc2ccccc2)C(c2ccc(-c3ccccc3)cc2)NC(=O)N1CCCCCC(=O)O (stereo not given) | inactive | – | inactive | inactive | inactive | inactive
CC(C)CC1NC(=O)C(C)NC(=O)C(CC(C)C)OC(=O)CCCNC1=O (stereo not given) | – | inactive | inactive | inactive | – | inactive
C[C@@H]1O[C@@H](O[C@H]2[C@@H]3C=CO[C@@H](O[C@@H]4O[C@H](CO)[C@@H](O)[C@H](O)[C@H]4O)[C@@H]3[C@@]3(CO)O[C@@H]23)[C@H](OC(=O)/C=C/c2ccccc2)[C@H](O)[C@H]1O | – | inactive | 7.93 µM (active) | inactive | – | inactive
O=C(c1ccc(/C=C/c2n[nH]c3ccccc23)cc1)N1CCNCC1 | inactive | – | inactive | inactive | inactive | –
